Measured values taken from PubChem BioAssay AID2017 (National Center for Advancing Translational Sciences (NCATS), 2009).
Results filed as inconclusive are left out. Active and inactive are the calls of the source. Calls come from the whole dose curve; as a rule, active = well fitted curve in the direction sought with a large enough effect; inconclusive = small, poorly fitted or top-dose-only effect, or another doubt; inactive = no such curve, though single readings can be large or run the other way.

Biological target: 4-diphosphocytidyl-2-C-methyl-D-erythritol kinase, chloroplastic (Arabidopsis thaliana) (UniProt O81014)
Assay: Confirmatory Assay for Inhibitors of Human Galactokinase (GALK): CDP-Me assay counterscreen
Conditions: ATP depletion, Kinase-Glo luminescence
Text: NIH Molecular Libraries Probe Production Centers Network [MLPCN] NIH Chemical Genomics Center [NCGC] MLPCN Grant: R03 MH085689-01 Assay Submitter (PI): Kent Lai (University of Utah School of Medicine, 50 N Mario Capecchi Drive, Salt Lake City, UT 84132) NCGC Assay Overview The GHMP kinase family is a unique class of important enzymes that plays an essential role in many metabolic processes. It contains more than 170 protein members among which are the galactokinase (GALK) and the CMK enzymes. GALK plays a crucial role in galactose processing and is a potential therapeutic target for Classic Galactosemia (OMIM: 230400). CMK is involved for the non-mevalonate synthesis of isoprenoids precursors and natural products like sterols or ubiquinones which are important to many biological functions. […]
NCGC Assay Protocol Summary: Three uL/well of substrate solution (15 uM ATP, 30 uM CDP-ME, 20 mM HEPES pH8.0, 5 mM MgCl2, 40 mM KCl, 1 mM DTT, 0.01% BSA final concentration) was dispensed into 1536-well, assay plates (Greiner, solid white medium-binding plates) with Aurora Discovery BioRAPTR Flying Reagent Dispenser (FRD; Beckton-Dickenson). […] After 1 min, luminescence was detected with the ViewLux plate reader (Perkin Elmer, Waltham, MA) using a 1 sec exposure time and 2x binning settings.

4-diphosphocytidyl-2-C-methyl-D-erythritol kinase, chloroplastic (Arabidopsis thaliana), sequence (O81014 whole entry, looked up): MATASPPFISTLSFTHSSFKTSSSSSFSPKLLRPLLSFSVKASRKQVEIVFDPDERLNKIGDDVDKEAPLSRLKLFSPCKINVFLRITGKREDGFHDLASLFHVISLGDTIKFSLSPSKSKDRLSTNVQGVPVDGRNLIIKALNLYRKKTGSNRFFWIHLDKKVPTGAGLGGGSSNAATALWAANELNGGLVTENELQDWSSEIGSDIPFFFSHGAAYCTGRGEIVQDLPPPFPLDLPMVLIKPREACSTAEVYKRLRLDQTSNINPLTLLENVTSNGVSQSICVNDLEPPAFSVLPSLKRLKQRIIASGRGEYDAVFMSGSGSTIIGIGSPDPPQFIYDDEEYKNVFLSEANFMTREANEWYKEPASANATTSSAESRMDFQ

## COc1cc(/C=C2\C(=N)N3N=C(S(=O)(=O)CC(C)C)SC3=NC2=O)ccc1OC(=O)c1ccco1
  Potency: 29.8 µM (active)
